This note sets out measurements from PubChem BioAssay (NCATS).

Molecules are shown by their SMILES. Records with an inconclusive call do not appear. Unmarked numbers belong to inactive results. The source made the active and inactive calls. Calls come from the whole dose curve; as a rule, active = well fitted activation curve with a large enough effect; inconclusive = small, poorly fitted or top-dose-only effect; inactive = flat fitted curve, though single readings scatter.

This assay in a line: Primary redox qHTS assay for identification of artifact compounds. (AID 1845223).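 Note: 0% = DMSO and 100% = reference compound.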 Particulars: Amplex Red/HRP redox cycling with DTT, fluorescence; series mostly up to 53.8 µM; redox activity (% of DA3003): at the top concentration. Put shortly:
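Redox-cycling detection via DTT (250 uM final) oxidation coupled to Amplex Red (25 uM)/HRP (250 mU/mL) in HBSS. 15 min preincubation plus 30 min after DTT, room temperature. Ex/Em 525/598 nm; 4-parameter Hill fit against DMSO and 10 uM DA3003.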
As for `CC(=O)O[C@@H]1[C@H]2[C@@H](OC(=O)c3ccccc3)[C@@H](C)C[C@]2(O)[C@H](OC(C)=O)[C@@]2(C)[C@@H]3CC(C)(C)C(=O)[C@]3(OC(C)=O)C[C@@]12C`, the “redox activity (% of DA3003)” value is 6.88% [at 25.6 µM]. The same measure, in the same setting: in the case of `CC(=O)OCC1=C[C@H](O)[C@@H]2C(C(=O)O)=CO[C@@H](O[C@@H]3O[C@H](CO)[C@@H](O)[C@H](O)[C@H]3O)[C@H]12` it was -17.3% [at 25.6 µM]. Still for that read-out and setting: the same measure for `COc1ccc(C(O[C@@H]2O[C@H](CO)[C@@H](O)[C@H](O)[C@H]2O)C(CO)Oc2ccc(/C=C/CO)cc2OC)cc1O` (stereo not given in full): -16.1% [at 25.6 µM]. Same read-out and setting: the same measure for `O=S(=O)(Nc1ccc(C(O)(C(F)(F)F)C(F)(F)F)cc1)c1cccs1`: -1.74%. With `CC1(C)CCCC2(C)C1C(O)C=C(CO)C2(O)C(=O)O` (stereo not given), the “redox activity (% of DA3003)” value was 6.21%. On the same count and under the same terms, in the case of `COc1cc(CCc2ccccc2)c(C(=O)O)c2c1CC(C(C)(C)O)O2` (stereo not given) it was 10.9%; in that of `Cc1coc2c1CC1OC1(C)CCC1OC1(C)C2` (stereo not given), -5.07%.

Consider `COc1cc2c(cc1OC)CN(C(=O)[C@@H](NCc1ccncc1)C(C)(C)C)CC2`, for which the “redox activity (% of DA3003)” value was 14.7%. For the compound `O=C(C1CC1)N1CC[C@@H](Cc2n[nH]c(=O)n2-c2ccc(-c3ccc4occc4c3)cc2)C1`, the “redox activity (% of DA3003)” value is 15.9% [at 25.6 µM]. Still for that read-out and setting: the same measure for `CCC[C@@H]1C[C@@H](C(=O)N[C@H](C(C)Cl)[C@H]2O[C@H](SC)[C@H](O)[C@@H](O)[C@H]2O)N(C)C1` (stereo not given in full): 13.8%. The same measure, in the same setting: in the case of `C=CC(C)(CC/C=C(\C)CC/C=C(\C)CC(O)/C=C(\C)C(=O)O)O[C@@H]1O[C@H](CO)[C@@H](O)[C@H](O)[C@H]1O[C@@H]1O[C@H](CO)[C@@H](O)[C@H](O)[C@H]1O` (stereo not given in full) it was 5.71% [at 25.6 µM]; in that of `CCC(NC(=O)CC(NC(=O)C(CO)NC(=O)C(CC)NC(=O)c1ccc[nH]1)c1ccccc1)C(=O)O` (stereo not given), -16.9% [at 25.6 µM].

Turning to `C=C1CCC2(OC1)OC1CC3C4CC=C5CC(O)CC(O[C@@H]6OC[C@@H](O)[C@H](O)[C@H]6O)C5(C)C4CCC3(C)C1(O)C2C` (stereo not given in full), the “redox activity (% of DA3003)” value is -3.33% [at 25.6 µM]. The same measure, in the same setting: in the case of `C[C@]12CC[C@@H]3c4ccc(O[C@@H]5O[C@H](C(=O)O)[C@@H](O)[C@H](O)[C@H]5O)cc4CC[C@H]3[C@@H]1CCC2=O` it was -3.18%; in that of `C=C1CC[C@H]2[C@@](C)(CCC[C@@]2(C)C(=O)O)[C@@H]1CCC(C)CCO` (stereo not given in full), 4.19%. The same measure, in the same setting: in the case of `C=CC1(C)CC2=CCC3C(C)(C(=O)O)CCCC3(C)C2CC1OC(C)=O` (stereo not given) it was 2.62%; in that of `Nc1ncnc2c1ncn2[C@H]1CCCO1`, -5.58%. Same read-out and setting: in the case of `CC(C)(O)CNc1nc(Nc2ccnc(C(F)(F)F)c2)nc(-c2cccc(C(F)(F)F)n2)n1` it was 4.9% [at 25.6 µM]; in that of `CC1(C)CC[C@]2(C(=O)O[C@@H]3O[C@H](CO)[C@@H](O)[C@H](O)[C@H]3O)CC[C@]3(C)C(=CCC4[C@@]5(C)C[C@@H](O)[C@H](O)C(CO)(CO)C5CC[C@]43C)C2[C@@H]1O` (stereo not given in full), -13.4% [at 25.6 µM]. On to `C=CC1(C)C=C2C(=O)CC3C(C)(C)CCCC3(C(=O)O)C2(O)CC1` (stereo not given), for which the “redox activity (% of DA3003)” value is 19.1%. Turning to `O=C(NN1CCCCC1)c1nn(-c2ccc(Cl)cc2Cl)c(-c2ccc(C#Cc3ccc(C(F)(F)F)cc3)s2)c1CNS(=O)(=O)N1CCCC1`, the “redox activity (% of DA3003)” value was -3.36%.

On to `O=C1N(CC2CCCCN2)CCN1c1ccccc1` (stereo not given), for which the “redox activity (% of DA3003)” value is -5.93%. Still for that read-out and setting: the same measure for `COc1cc([C@H]2OC[C@@H]3[C@@H](c4ccc(O[C@@H]5O[C@H](CO)[C@@H](O)[C@H](O)[C@H]5O)c(OC)c4)OC[C@]23O)ccc1O`: -1.82% [at 25.6 µM]; for `CC(C)(O)C1CC=C(C(=O)OCC2OC(Oc3c(O)cc(C(=O)O)cc3O)C(O)C(O)C2O)CC1` (stereo not given): -2.22% [at 25.6 µM]; for `O=C(CCCCc1ccc2ccccc2c1)C(F)(F)F`: -1.53% [at 114 µM]. Turning to `C=CC(C)(O)CC/C=C(/C)C(=O)OC1C(OC2OCC(OC3OC(CO)C(O)C(O)C3O)C(OC3OCC(O)C(OC4OC(C)C(O)C(O)C4O)C3O)C2O)COC(OC(=O)C23CCC(C)(C)CC2C2=CCC4C5(C)CCC(OC6OC(CO)C(OC7OC(CO)C(O)C(OC8OCC(O)C(O)C8O)C7O)C(O)C6O)C(C)(C)C5CCC4(C)C2(C)CC3O)C1O` (stereo not given), the redox activity (% of DA3003) was 3.8% [at 6.41 µM].

Take `Cc1cccc(-c2[nH]c(CNc3ccccc3F)nc2-c2ccc3ncnn3c2)n1`: the “redox activity (% of DA3003)” value was 8.88%.

Consider `CNC(=O)O[C@H]1COc2ccc(N3CCN(C4COC4)CC3)cc2[C@@H]1NC(=O)c1ccc(F)cc1`, for which the “redox activity (% of DA3003)” value was 8.14%. Still for that read-out and setting: the same measure for `COc1cc(C(=O)OC[C@H]2O[C@H](O[C@@]3(CO)O[C@@H](CO)[C@H](O)[C@H]3O)[C@H](O)[C@@H](O)[C@@H]2O)ccc1O`: -12.6% [at 25.6 µM]; for `C[C@]12CCC(=O)C=C1[C@@H](O)C[C@@H]1[C@@H]2[C@@H](O)C[C@@]2(C)[C@H]1CC[C@]2(O)C(=O)CO`: -3.66%. On the same count and under the same terms, the same measure for `OCc1ccccc1O[C@@H]1O[C@H](CO)[C@@H](O)[C@H](O)[C@H]1O`: -0.102%; for `O=C(O)C[C@H](O)C[C@H](O)/C=C/c1c(C2CC2)nc2ccccc2c1-c1ccc(F)cc1`: 15.3%. For `C=C1[C@H]2CC[C@]3(O)[C@@](CC[C@@H]4[C@](C)(C(=O)O)CCC[C@]43C)(C2)[C@H]1OC(=O)/C(C)=C\C`, the “redox activity (% of DA3003)” value is 3.94% [at 25.6 µM].

With `CCN[C@@H]1C[C@H](N)[C@@H](O[C@H]2OC(CN)=CC[C@H]2N)[C@H](O)[C@H]1O[C@H]1OC[C@](C)(O)[C@H](NC)[C@H]1O`, the Potency result was “inactive”. As to `OC[C@H]1O[C@@H](OCCc2ccc(O)cc2)[C@H](O)[C@@H](O)[C@@H]1O`, the “redox activity (% of DA3003)” value was -15.3%. Same read-out and setting: in the case of `C=C1CC2C3(C)C(OC(C)=O)CC(=O)OC(C)(C)C3C(O)C(OC(C)=O)C2(C)C2C(=O)OC(C)C(=O)C12C` (stereo not given) it was 6.85% [at 25.6 µM]. Still for that read-out and setting: the same measure for `C[C@@H]1O[C@@H](O[C@H]2[C@H](OC(=O)C34CCC5(C)C(=CCC6C7(C)CC(O)C(O[C@@H]8O[C@H](C(=O)O)[C@@H](O)[C@H](O)[C@H]8O)C(C)(C(=O)O)C7CCC65C)C3CC(C)(C)CC4O)O[C@H](C)[C@@H](O)[C@@H]2O)[C@H](O)[C@@H](O[C@@H]2OC[C@](O)(CO)[C@H]2O[C@@H]2O[C@H](CO)[C@@H](O)[C@H](O)[C@H]2O)[C@H]1O` (stereo not given in full): 3.71% [at 11.5 µM]; for `CC12CCC3c4ccc(O)cc4CCC3C1CCC2OC1OC(C(=O)O)C(O)C(O)C1O` (stereo not given): -2.53%; for `C[C@@H]1C(=O)O[C@H]2[C@H]1CC[C@@]1(C)C(=O)C=C[C@](C)(O)[C@H]21`: 4.49%. As for `Cc1onc(-c2ccccc2)c1C(=O)N[C@@H]1C(=O)N2[C@@H]1SC(C)(C)[C@@H]2C(=O)O`, the Potency result was “inactive”.
